Bioassay records: PubChem, National Center for Advancing Translational Sciences (NCATS)
GLS inhibitor – glutaminase GLS (human) inhibition. O94925. GLS enzymatic activity, qHTS titration. Potency, µM (top dose mostly 45.5 µM), without a hit: at the highest dose activity change, negative = inhibition, hits mostly inhibitors. 0.21% of 410,000 active; active = well fitted inhibition curve with a large enough effect; inconclusive = small, poorly fitted or top-dose-only effect, or another doubt; inactive = no such curve, though single readings can be large or run the other way; note: potency is the fitted concentration of half-maximal effect; % is set by controls: 0 for no effect and ±100 for the full control effect
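Read-out is an Amplex red fluorescence increase coupled through glutamate oxidase and HRP, measured before and after 30 min room-temperature incubation. hKGA is in 45 mM KH2PO4 (pH 8.2) with 0.02% Tween-20; glutamine added as 1mM solution.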
Menin MLL FP FL – inhibitors of human menin-MLL interaction, wild-type MLL peptide. Fluorescence polarization, fluorescein-MLL peptide displacement from menin. FP activity change, % at 61.4 µM. 290,000 tested, under 10 active. AID 1766; active = well fitted curve in the direction sought with a large enough effect in the polarisation, not every such curve was filed as active; inconclusive = small, poorly fitted or top-dose-only effect, or effect the other way, or a change in a side signal; inactive = no such curve, though single readings can be large or run the other way; the % refers to the polarisation; note: % of control where 0% means no effect
Menin-MLL TR inh – menin-MLL binding inhibition, Texas Red mutant peptide; O00255; Menin + Texas Red MLL mutant peptide, fluorescence polarization; Potency, µM (highest dose often 61.6 µM), inactives show at the highest dose FP activity change, negative = inhibition, usual class: inhibitors; 0.23% of 270,000 active; active = well fitted inhibition curve with a large enough effect in the polarisation, with a control signal flat, not every such curve was filed as active; inconclusive = small, poorly fitted or top-dose-only effect, or effect the other way, or a change in a side signal; inactive = no such curve, though single readings can be large or run the other way; the % refers to the polarisation; note: potency is the fitted concentration of half-maximal effect; % of control where 0% means no effect
Six1-Eya2 blk – inhibitors of human Six1/Eya2 interaction; Q15475+O00167; AlphaScreen GST-Six1/His-Eya2 binding, biochemical; hits give low values; activity change, % (test concentration not listed); 0.56% of 360,000 active; AID 651725; note: % is set by controls: 0 for no effect and ±100 for the full control effect
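AlphaScreen luminescence read after one hour at 37 °C in darkness. Pin-transferred compounds met GST-Six1 and His-Eya2 protein (5X stock 250 nM/500 nM) plus glutathione donor and Ni-chelate acceptor beads (5X, 50 ug/mL).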
MLL CXXC-DNA inh – blocks binding of human MLL CXXC domain to DNA; Q03164; MLL-CXXC / FITC-HOXA9 DNA fluorescence polarization; Potency, µM (titrated, usually from 115 µM), for the others: at the highest dose activity change, negative = inhibition, hits mostly inhibitors; 0.037% of 290,000 active; AID 2662; active = well fitted inhibition curve with a large enough effect in the polarisation, with a control signal flat, not every such curve was filed as active; inconclusive = small, poorly fitted or top-dose-only effect, or effect the other way, or a change in a side signal; inactive = no such curve, though single readings can be large or run the other way; the % refers to the polarisation; note: potency is the fitted concentration of half-maximal effect
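Fluorescence polarization: 7 uM MLL-CXXC (stock) preincubated 5 min with compounds, then 50 nM fluorescein-HOX-A9 DNA (stock) added; 30 min ambient. Buffer 50 mM Tris-HCl pH 7.5, 50 mM NaCl, 1 mM DTT, 0.05% BSA.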
CtBP-E1A inh – inhibitors of CtBP/E1A interaction; AlphaScreen GST-E1A/His-CtBP binding, 1536-well; hits give low values; activity change, % (concentration not given with the values); 0.49% of 340,000 active; AID 651724; note: % is set by controls: 0 for no effect and ±100 for the full control effect
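GST-E1A and His-tagged CtBP (125 nM each as 5X stock) were preincubated with pin-transferred compound for 2 h at 37 °C in the dark, then glutathione donor and nickel acceptor beads were added for 1 h before AlphaScreen reading.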
Numbers without * were called inactive; u = inconclusive; x = no result shown; [ ] = another dose, or the depositor's remark. Most compounds without a hit are left out; they make up all but 0.83% or so of the library. Cut-off read from the data, not from the text of the source, unless noted: active = activity change below about -65%; inconclusive = mostly about -30% to -63%; inactive = weaker than that.

SMILES	GLS inhibitor	Menin MLL FP FL	Menin-MLL TR inh	Six1-Eya2 blk	MLL CXXC-DNA inh	CtBP-E1A inh
Cc1ccc(-c2[nH]ncc2/C=N/n2c(COc3ccccc3)nc3ccccc3c2=O)cc1	1%	-3	-16%	-1	9%	-1
CCc1ccc(CNC(=O)Cn2nc(C)n3c(cc4cc(C)ccc43)c2=O)cc1	-1%	x	x	x	x	x
COCCNC(=O)C1CCC(CNS(=O)(=O)c2ccc3c(c2)CC(C)N3C(C)=O)CC1 (centres undefined)	-4%	x	x	x	x	x
C[n+]1cc2c3c(ccc2c2ccc4cc5c(cc4c21)OCO5)OCO3	3.2µM*	-4	38%	x	u	x
COc1ccccc1CNC(=O)C[C@@H]1C[C@H]2c3cc(NC(=O)c4ccc5c(c4)OCO5)ccc3O[C@H]2[C@@H](CO)O1	-5%	x	x	-23	x	-19
Cc1noc(C)c1-c1ccc2ncnc(NCC3CCN(C)CC3)c2c1	x	-10	4%	x	x	x
O=[N+]([O-])c1cc(Br)c(OCc2nnc(-c3ccccc3)o2)c(Br)c1	2%	1	0%	-7	-2%	x
CCOc1ccccc1C1CC(=O)NC(C)=C1C(=O)OCc1ccc(C)cc1 (centres undefined)	-5%	x	x	x	x	x
O=C(NCCCNCCCNC(=O)c1ccc(/C=N/O)nc1)c1ccc(/C=N/O)nc1	26%	0	x	-87*	6%	x
O=c1c2ccccc2nc2c3ccccc3c(NCc3ccccn3)nn12	-1%	4	u	u	-7%	-69*
Cn1c2ccccc2c2nnc(SCC(=O)Nc3cccc(C(=O)O)c3)nc21	1%	1	15%	-67*	8%	u
NC(N)=Nc1ccc(Cl)cc1	x	-6	-1%[24.8 µM]	x	x	x
Cc1ccc(NC(=O)CC2SC(=O)N(c3ccccc3)C2=O)cc1 (centres undefined)	11µM*	0	20%	4	-11%	2
COc1cccc(/C=N/NC(=O)CNC(=O)c2cccs2)c1O	u	1	x	-85*	-8%	-89*
CC(C)CN(C[C@@H](OP(=O)(O)O)[C@H](Cc1ccccc1)NC(=O)O[C@@H]1CCOC1)S(=O)(=O)c1ccc(N)cc1	14µM*	2	3%	x	-6%	x
O=C(C(=Cc1ccc(F)cc1)c1ccccc1)c1ccc(O)cc1	11µM*	x	x	-4	x	-11
CC(C)C[C@H](NC(=O)[C@H](CCCCN)NC(=O)[C@H](CCC(N)=O)NC(=O)[C@H](Cc1cnc[nH]1)NC(=O)[C@H](Cc1cnc[nH]1)NC(=O)[C@@H](N)C(C)C)C(=O)N[C@H](C(=O)N[C@@H](Cc1ccccc1)C(=O)N[C@@H](Cc1ccccc1)C(=O)N[C@@H](C)C(=O)N[C@@H](CCC(=O)O)C(=O)N[C@@H](CC(=O)O)C(=O)N[C@H](C(=O)NCC(=O)N[C@@H](CO)C(=O)N[C@@H](CC(N)=O)C(=O)N[C@@H](CCCCN)C(=O)O)C(C)C)C(C)C	x	0	9%	x	x	x
O[C@@H](CNC[C@H](O)[C@H]1CCc2cc(F)ccc2O1)[C@@H]1CCc2cc(F)ccc2O1	-1%	x	x	x	x	x
O=C(N/N=C/c1cc([N+](=O)[O-])ccc1O)c1cccc(NC(=O)c2cccc(Cl)c2)c1	-4%	-5	u	-2	-6%	4
CC(C(=O)O)N1C(=O)/C(=C/C=C/c2ccco2)SC1=S (centres undefined)	4µM*	u	u	-74*	8%	-7
Cc1ccc(NS(=O)(=O)c2ccc3[nH]c4c(c3c2)CCCCC4)cc1	-13%	x	x	x	x	x
CCNC(=S)NNC(=O)c1ccccn1	23%	2	2%	-95*	-1%	-96*
O=C(CCSCc1cccc(Cl)c1)NCc1ccc(F)cc1Cl	8%	x	x	x	x	x
Cn1nnnc1SCCCNCc1cccc(OCc2ccccc2F)c1	-16%	x	x	x	x	x
N#C/C(=C\c1ccc(OCc2ccccc2)cc1)C(=O)Nc1ccc(C(=O)O)cc1	-7%	-6	u	14	-1%	7
SMILES	GLS inhibitor	Menin MLL FP FL	Menin-MLL TR inh	Six1-Eya2 blk	MLL CXXC-DNA inh	CtBP-E1A inh
COc1cc2c(cc1OC)-c1cc(Nc3ccc(C)cc3)nc(=O)n1CC2	-1%	-1	-17%	u	u	x
O=C1c2cccc(NCCCNCCO)c2C(=O)c2cccc(NCCCNCCO)c21	10%	x	x	-71*	x	-79*
Cc1cc2c(c(=O)n1Cc1ccccc1)C1O[C@](c3ccsc3)(Cc3cc(C#N)ccc31)O2	x	x	x	x	12%[23 µM]	x
Cc1ccc(S(=O)(=O)/N=C2\C=C(Nc3ccc(O)cc3)C(=O)c3ccccc32)cc1	u	x	x	-78*	x	-69*
c1cc(N2CCOCC2)ccc1-c1ccc2nncn2c1	26%	x	x	2	x	2
O=C(Nc1nnc(SCc2ccc(F)cc2)s1)c1ccccn1	0%	-2	4%	-90*	8%	-95*
CCCCCCN1C=C/C(=C\C=C(C#N)C#N)c2ccccc21	-4%	u	u	u	29%	u
O=C(NN=Cc1ccccc1O)C(O)c1ccccc1 (centres undefined)	0%	x	x	u	x	-68*
CCOC(=O)C1CCN(Cc2ccc(O)c3ncccc23)CC1	-7%	2	-17%	-92*	45%	-98*
CCN(CC)CCCC(C)n1c(-c2ccccc2)nc2c(NCCOC)nc(C)nc21 (centres undefined)	x	1	-1%	x	x	x
Cc1cc(C(=O)N/N=C/c2cc(Cl)cc([N+](=O)[O-])c2O)c2ccccc2n1	-5%	10	u	-89*	2%	-91*
Cc1ccc(NC2=CC(=O)c3sc(C)nc3C2=O)cc1	x	-14	u	x	x	x
NC(=S)NN=Cc1cc(-c2cccc(N)c2)ccn1	41%	x	x	-88*	x	-81*
NC(CCc1ccccc1)c1csc(Nc2ccc(C(=O)NCCCO)cn2)n1 (centres undefined)	13%	x	x	u	x	-69*
CC[C@@H](C(=O)[C@@H](C)[C@@H](O)[C@H](C)CCc1ccc(C)c(O)c1C(=O)O)C1O[C@](CC)(C2CC[C@](O)(CC)[C@H](C)O2)C[C@@H]1C (some centres undefined)	x	2	14%	x	x	x
O=C(Nc1cccc(-c2nn[nH]n2)c1)c1ccc(Cl)s1	7%	1	u	u	-15%	u
O=C(Nc1nc(-c2ccccn2)cs1)C1CC(=O)N(c2ccc3c(c2)OCCO3)C1 (centres undefined)	-14%	11	-18%	-86*	0%	0
O=C(Nc1ccc(Br)cc1)c1cccc(-n2cnnn2)c1	0%	-5	u	-4	4%	0
COC(=O)c1cc2oc3ccccc3c2n1Cc1cc(C)ccc1C	-11%	x	x	x	x	x
O=C(CCC(=O)OCC(=O)c1ccc(-c2ccccc2)cc1)Nc1cccc(Cl)c1	3%	-1	25µM*	2	19%	-7
CC(C1SC(=S)NC1=O)C1SC(=S)NC1=O (centres undefined)	-19%	x	x	-83*	x	-73*
Cc1onc(-c2ccccc2)c1C(=O)NC(=S)NNC(=O)c1ccc(O)cc1O	26%	x	9%	-93*	12%	-14
O=C(Oc1ccc(C(=S)N2CCOCC2)cc1)c1ccc([N+](=O)[O-])cc1[N+](=O)[O-]	-7%	-2	6%	-3	8%	9
Cc1cccc(Cn2c(=O)n(CC3CCC(C(=O)N4CCOCC4)CC3)c(=O)c3sccc32)c1 (centres undefined)	-7%	x	x	x	x	x
O=C1CCCN1CCCNC(=S)Nc1ccccc1	-12%	6	x	-5	-5%	5
